Screening data: PubChem, several laboratories
Only some compounds are listed: those with a hit (about 3.3% of all), similar ones and a draw of the others.
Smad3 inh: blocks human Smad3 binding to FoxH1 peptide | P84022 | TR-FRET Smad3/Dy647-FoxH1 peptide binding, europium anti-His | inhibition, % at 25 µM | 0.29% of 88,000 active | AID 630;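 active = compounds that reduce the energy-transfer binding signal between the protein and its labelled peptide by more than half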;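 note: 0% = Smad3 plus labelled peptide maximal FRET and 100% = peptide-only background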
ERa SRC1 inh: blocks coactivator binding to human estrogen receptor alpha. TR-FRET ER-alpha LBD / SRC-1 peptide, estradiol-bound. inhibition, % at 25.6 µM. 1.7% of 86,000 active. AID 629; in the data active = inhibition above about 50%;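 note: 0% = receptor plus peptide control and 100% = peptide only without receptor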
ERa SRC1 pot: ER-alpha (human) coactivator binding potentiation. P03372. TR-FRET ERalpha-LBD/SRC-Cy5 coactivator binding, 2 h; 100 = basal binding, no effect. coactivator binding (% of control), % at 25.6 µM. 1.3% of 86,000 active; in the data active = activity above about 200%;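 note: binding measured in presence of low estradiol as agonist stimulus; 0% = peptide alone without receptor and 100% = receptor with peptide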
FAK inh: blocks human focal adhesion kinase activity; Q05397; biochemical FAK kinase activity assay; inhibition, %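 (tested at 7 µM)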; 0.84% of 97,000 active; AID 727; in the data active = inhibition above about 19%;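 note: 0% = DMSO and 100% = reference compound high control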
ERb coact inh: blocks coactivator binding to human estrogen receptor beta. Q92731. TR-FRET ER-beta LBD / SRC1-Cy5 peptide binding; receptor agonist-loaded with 1 µM estradiol. inhibition, % at 25.6 µM. 1.3% of 86,000 active. AID 633;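 active = compounds whose percent inhibition of the receptor-coactivator binding signal exceeds about 50% in the single-dose screen, limit read from the data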;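 note: 0% = receptor plus peptide wells without compound and 100% = peptide-only wells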
Target sequence (Q92731 whole entry, looked up, the tested form may be a part): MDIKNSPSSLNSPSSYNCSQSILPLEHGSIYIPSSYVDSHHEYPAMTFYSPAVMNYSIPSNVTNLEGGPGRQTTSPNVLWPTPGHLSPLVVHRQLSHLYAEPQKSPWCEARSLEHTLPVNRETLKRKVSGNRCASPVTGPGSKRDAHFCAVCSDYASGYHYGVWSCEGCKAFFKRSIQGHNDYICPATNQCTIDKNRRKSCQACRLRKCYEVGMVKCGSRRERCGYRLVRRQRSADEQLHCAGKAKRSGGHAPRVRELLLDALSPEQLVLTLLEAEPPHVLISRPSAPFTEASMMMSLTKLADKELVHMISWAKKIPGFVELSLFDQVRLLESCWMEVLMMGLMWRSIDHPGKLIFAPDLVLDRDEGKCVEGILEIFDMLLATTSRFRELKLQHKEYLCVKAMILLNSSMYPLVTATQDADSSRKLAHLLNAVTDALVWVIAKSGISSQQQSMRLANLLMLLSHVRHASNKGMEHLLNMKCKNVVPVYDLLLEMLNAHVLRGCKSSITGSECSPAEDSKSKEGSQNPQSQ
* = called active by the depositor; / = not tested or not shown; + = active, no number; [ ] = remark or other dose.

SMILES	Smad3 inh	ERa SRC1 inh	ERa SRC1 pot	FAK inh	ERb coact inh
O=C(CSc1nccn1-c1ncc(C(F)(F)F)cc1Cl)c1ccc(Cl)cc1	/	/	/	8.0	/
CN(CCC(=O)O)S(=O)(=O)c1ccccc1	-11.6	/	/	/	/
Cc1ccc(S(=O)(=O)Nc2cc(=O)[nH]c3c2CCC3)cc1	5.5	/	/	/	/
CCOC(=O)/C(C#N)=C1/SC(CCO)C(=O)N1c1ccccc1 (stereo not given)	5.2	10.8	71.4	23.3*	16.6
Nc1ccc2nc(-c3ccccc3)[nH]c2c1	-5.6	82.0*[fluorescence artefact?]	80.0	-0.2	24.7
COCCCn1c(=N)c(C(N)=S)cc2c(=O)n3cccc(C)c3nc21	-11.5	68.9*[fluorescence artefact?]	37.3	/	34.7
N#Cc1cc2c(=O)n3ccccc3nc2n(CC2CCCO2)c1=N (stereo not given)	-2.0	16.0	87.8	1.0	37.1
CCOc1ccc(-c2cc(CCCC(=O)NCc3ccco3)no2)cc1	-1.7	-42.7	204.1*	/	-1.6
COc1cc(NCC[C@@H]2CCCCN2)c2ncccc2c1	13.7	/	/	/	/
O=C(Nc1ccc2oc(-c3cccc(F)c3)nc2c1)c1ccccc1F	-28.3	11.1	222.9*[fluorescence artefact?]	-4.9	6.7
Cc1oc(-c2ccccc2F)nc1CS(=O)(=O)CC(=O)NCCCc1ccccc1	-3.2	-0.3	110.1	/	10.8
N#Cc1nc(-c2ccc(OCc3ccccc3)cc2)oc1NCCN1CCOCC1	6.6	11.4	234.7*[fluorescence artefact?]	7.0	8.2
CC(C)c1ccc(CNc2ccc(N3CCOCC3)cc2)cc1	8.4	0.4	529.6*[fluorescence artefact?]	1.5	-1.5
c1ccc(-c2noc(-c3ccc4c(c3)OCO4)n2)nc1	6.8	61.6*[fluorescence artefact?]	45.0	/	56.7*
C/C(=N\O)c1cccc[n+]1Cc1ccccc1	-5.4	/	/	/	/
Cc1ccc(S(=O)(=O)NC(=O)OC23COCN2COC3)cc1	20.6	/	/	/	/
CC(C)C[C@@H](N)C(=O)Nc1ccc2ccccc2c1	-5.1	/	/	/	/
CCOC(=O)CN1CC23C=CC(O2)C(C(=O)Nc2cc(OC)ccc2OC)C3C1=O (stereo not given)	36.2	72.0*[fluorescence artefact?]	41.1	/	69.1*
O=C(Nc1nc(-c2ccco2)c(-c2ccco2)s1)C1CC(=O)N(c2ccc3c(c2)OCCO3)C1 (stereo not given)	-8.6	47.4	121.6	/	70.5*[fluorescence artefact?]
Cc1cc2cc(CNC(=O)Nc3ccccc3)ccc2n1C	6.6	11.2	222.0*[fluorescence artefact?]	-6.4	17.3
Cc1cc(/C=C(\C#N)C(=O)NCc2cccs2)c(C)n1-c1ccccc1F	-6.0	-3.9	98.5	8.2	5.8
COC(=O)c1cc(NC(=O)Cc2ccc(OC)cc2)cc(C(=O)OC)c1	1.6	-5.6	99.0	-1.7	1.8
CCOc1ccc(-c2nn3c(-c4ccccc4)nnc3s2)cc1	27.1	2.2	110.3	-1.3	2.4
O=C(O)C(=O)/C=C(\O)c1ccc(Br)cc1	9.2	/	/	/	/
NC(=O)C1CCN(c2nc(-c3ccccc3)nc3ccccc23)CC1	-3.5	-0.8	122.5	-2.0	2.3
SMILES	Smad3 inh	ERa SRC1 inh	ERa SRC1 pot	FAK inh	ERb coact inh
O=S(=O)(c1ccc2oc(-c3ccncc3)nc2c1)c1ccc2oc(-c3ccncc3)nc2c1	22.5	10.2	236.8*[fluorescence artefact?]	/	51.0*[fluorescence artefact?]
O=C(NCCn1ccc2ccccc21)c1ccc(S(=O)(=O)N2CCCCC2)cc1	59.0*	-7.9	109.7	/	34.8
Cc1c(NC(=O)Cn2ccc([N+](=O)[O-])n2)c(=O)n(-c2ccccc2)n1C	/	/	/	-8.1	/
COc1ccc(C(=O)OCC(=O)Nc2ccc(F)c(F)c2F)cc1OC	-0.7	-8.6	91.8	0.5	-3.5
Cc1ccc2c(c1)c1c3n2CC(=C2C(=O)OC(C)(C)OC2=O)NC3CCC1 (stereo not given)	-6.3	43.6	82.2	0.4	54.2*[fluorescence artefact?]
CCn1nc(C)c(NC(=O)/C=C/c2ccc(OC)c(COc3ccc(Cl)cc3Br)c2)c1C	-4.1	95.1*[fluorescence artefact?]	310.6*[fluorescence artefact?]	15.7	51.6*[fluorescence artefact?]
CCOC(=O)C(CCC(=O)O)(CCC(C)C)c1csc(N)n1 (stereo not given)	-4.9	-9.8	+[fluorescence artefact?]	-3.0	-14.7
[O-]/N=C1/C(=[OH+])Nc2ccccc21.[O-]Nc1c([O+]=[Cu])[nH]c2ccccc12	9.8	/	/	/	/
O=C1c2ccccc2C(=O)N1CCCc1nc2ccccc2c(=O)n1-c1cccnc1	6.5	-0.3	110.4	2.4	-1.5
CC(Oc1ccc(Cl)cc1Cl)C(=O)Nc1ccc2oc(-c3ccncc3)nc2c1 (stereo not given)	6.5	25.5	327.0*	1.8	40.8
CNCc1ccccc1OCC(=O)Nc1ccccc1OC	4.7	-3.3	105.9	-1.7	-13.8
Cc1ccc(Nc2nc(N)nc(CSc3nnnn3-c3ccccc3)n2)cc1	-1.9	61.8*[fluorescence artefact?]	218.5*[fluorescence artefact?]	9.2	48.1
O=C1c2ccccc2C(=O)N1CC1c2ccccc2CCN1C(=O)C1CCCCC1 (stereo not given)	18.4	1.7	85.0	3.5	3.4
